Screening data from PubChem BioAssay.
Pol beta inh = inhibitors of human DNA polymerase beta | P06746 | Pol beta primer extension/strand displacement, fluorescence kinetic | Potency, µM (series often up to 114 µM), inactives show at the highest dose activity change, negative = inhibition, hits mostly inhibitors | hit rate 1.3% among 340,000 | AID 485314; further: on the % scale 0 is the no-effect control and ±100 the full control effect
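Homogeneous kinetic assay of primer extension and strand displacement by 10 nM Pol beta, preincubated 15 min at room temperature with compound before 50 nM substrate (final) was added. Read at 0 and 10 min; four-parameter Hill fit.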
WRN helicase inh = inhibitors of human WRN helicase | WRN helicase unwinding, fluorescent forked duplex, kinetic | Potency, µM (titrated, usually from 114 µM), without a hit: top-dose activity change, negative = inhibition, usual class: inhibitors | hit rate 0.46% among 360,000; further: on the % scale 0 is the no-effect control and ±100 the full control effect; nearly all actives have a fitted effect of over 55% in size
Target sequence (Q14191 whole entry, looked up): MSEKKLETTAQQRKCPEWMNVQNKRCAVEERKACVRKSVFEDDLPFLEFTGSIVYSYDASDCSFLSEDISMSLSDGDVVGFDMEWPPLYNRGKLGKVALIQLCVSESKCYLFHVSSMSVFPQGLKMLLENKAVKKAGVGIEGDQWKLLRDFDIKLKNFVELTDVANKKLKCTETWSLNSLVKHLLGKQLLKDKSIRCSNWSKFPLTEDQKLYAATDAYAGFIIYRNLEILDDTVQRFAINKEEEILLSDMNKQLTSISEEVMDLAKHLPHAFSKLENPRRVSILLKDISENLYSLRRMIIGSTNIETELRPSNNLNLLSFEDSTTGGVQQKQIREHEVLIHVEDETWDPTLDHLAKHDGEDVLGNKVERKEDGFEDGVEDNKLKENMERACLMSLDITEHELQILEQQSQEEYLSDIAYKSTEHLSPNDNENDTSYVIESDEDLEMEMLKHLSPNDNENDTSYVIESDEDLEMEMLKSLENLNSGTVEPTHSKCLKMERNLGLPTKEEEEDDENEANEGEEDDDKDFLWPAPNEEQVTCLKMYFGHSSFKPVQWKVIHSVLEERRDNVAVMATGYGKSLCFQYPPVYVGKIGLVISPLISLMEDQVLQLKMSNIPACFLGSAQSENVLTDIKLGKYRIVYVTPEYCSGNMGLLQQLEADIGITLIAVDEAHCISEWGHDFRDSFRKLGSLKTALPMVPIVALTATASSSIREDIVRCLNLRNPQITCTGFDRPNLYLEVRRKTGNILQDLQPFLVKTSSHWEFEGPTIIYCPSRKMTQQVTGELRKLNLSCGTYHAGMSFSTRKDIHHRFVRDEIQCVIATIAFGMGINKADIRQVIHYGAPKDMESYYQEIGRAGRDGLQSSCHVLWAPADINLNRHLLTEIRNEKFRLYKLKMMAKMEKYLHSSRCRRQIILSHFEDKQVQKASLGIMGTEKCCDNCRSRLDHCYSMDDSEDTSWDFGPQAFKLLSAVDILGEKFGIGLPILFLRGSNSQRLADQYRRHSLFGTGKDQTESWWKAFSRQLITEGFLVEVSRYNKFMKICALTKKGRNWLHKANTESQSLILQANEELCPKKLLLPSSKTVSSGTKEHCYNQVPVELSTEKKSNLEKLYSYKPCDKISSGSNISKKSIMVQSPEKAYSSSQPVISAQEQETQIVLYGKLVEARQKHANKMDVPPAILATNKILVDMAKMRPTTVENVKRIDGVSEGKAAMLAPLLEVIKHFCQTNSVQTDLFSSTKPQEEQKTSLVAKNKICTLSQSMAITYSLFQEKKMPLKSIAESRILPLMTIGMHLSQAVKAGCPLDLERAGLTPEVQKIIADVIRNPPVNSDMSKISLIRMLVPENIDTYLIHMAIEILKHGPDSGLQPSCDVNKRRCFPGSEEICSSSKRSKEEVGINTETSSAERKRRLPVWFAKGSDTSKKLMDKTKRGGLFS
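Primary qHTS, 1536-well format. 20 nM WRN + compound, 15 min RT; start with 100 nM forked fluorophore/quencher duplex, 2 mM ATP (final); kinetic read ex 525/em 598 nm.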
L3MBTL1 block = inhibitors of human L3MBTL1; Q9Y468; AlphaScreen L3MBTL1–H3K9me1 peptide binding; Potency, µM (doses to about 57.1 µM), for inactives: at the top dose activity, negative = inhibition, hits mostly inhibitors; hit rate 0.66% among 230,000; further: on the % scale 0 is the no-effect control and ±100 the full control effect; nearly all actives have a fitted effect of over 60% in size
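L3MBTL1 (50 nM) pre-complexed 30 min with biotinylated H3(1-15)K9me1 peptide (75 nM), then compounds added for 30 min at room temperature; AlphaScreen streptavidin donor/nickel chelate acceptor beads (10 ug/mL final) read after 30 min dark incubation.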
Pol iota inh = blocks human DNA polymerase iota activity. Q9UNA4. Pol iota fluorescent replication assay, 10 min. Potency, µM (series often up to 115 µM), for the others: at the highest dose activity, negative = inhibition, most hits filed as inhibitors. hit rate 1% among 390,000. AID 588590
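Pol iota at 10 nM preincubated 15 min with compounds at room temperature; reaction started with fluorescent substrate, 50 nM final. Fluorescence read kinetically at 0 and 10 min; buffer-only wells as negative control.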
Pol kappa inh = blocks human DNA polymerase kappa activity | Potency, µM (top dose mostly 107 µM), inactives show at the highest dose activity, negative = inhibition, usual class: inhibitors | hit rate 0.53% among 400,000 | Q9UBT6 | purified Pol kappa, fluorescent DNA synthesis assay, 10 min; further: on the % scale 0 is the no-effect control and ±100 the full control effect
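Enzyme at 10 nM met test compounds for 15 min at room temperature. Substrate addition (50 nM final) began the reaction, which was monitored by fluorescence at 0 and 10 min.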
Pol eta inh = inhibitors of human DNA polymerase eta; Q9Y253; recombinant Pol eta, fluorescent DNA replication assay; Potency, µM (top dose mostly 114 µM), for the others: at the top dose activity change, negative = inhibition, most hits filed as inhibitors; hit rate 1.2% among 390,000; AID 588591; further: on the % scale 0 is the no-effect control and ±100 the full control effect
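Pol eta (10 nM) was preincubated with compounds for 15 min at room temperature, after which fluorescent replication substrate (50 nM final) was added to start the reaction. Fluorescence was read kinetically at 0 and 10 min.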
Numbers without * were called inactive; ? = inconclusive; · = not tested or not shown; [ ] = remark or other dose. Compounds with a hit are over-represented: about 2.5% of the library has one in this group of screens. The call rests on the fitted dose curve; in most records, active means well fitted curve in the direction sought with a large enough effect; inconclusive means small, poorly fitted or top-dose-only effect, or another doubt; inactive means no such curve, though single readings can be large; an effect the other way counts as inactive or inconclusive. Potency means the concentration at half of the fitted maximal effect.

SMILES	Pol beta inh	WRN helicase inh	L3MBTL1 block	Pol iota inh	Pol kappa inh	Pol eta inh
Cc1cc(Cl)ccc1OC(C)C(=O)Nc1ccc(C(=O)Nc2ccccc2C(=O)O)cc1 (stereo not drawn)	79µM*	-23%	·	?	-16%	-27%
Cc1ccc(/C=C/C(=O)O)cc1S(=O)(=O)Nc1ccccc1C(=O)O	?	2%[11.6 µM]	?	60%	-16%	45µM*
CC1(C)CC(=O)C(C(C2=C(O)CC(C)(C)CC2=O)c2ccc(Br)s2)C(=O)C1 (stereo not drawn)	-1%	22µM*	2%	?	-3%	-3%
COC(=O)c1c(C)sc(-c2c(-c3ccc(F)cc3)[nH]c3[nH]c(=O)[nH]c(=O)c23)c1O	56µM*	·	·	?	?	·
COc1ccc(CCN2C(=O)CCC3=C2CCC3=O)cc1OC	·	6%	·	·	·	·
O=C(N/N=C/c1cccnc1)c1ccc(NC(=O)c2ccc(Cl)cc2)cc1	2%	-1%	·	121%	0%	-22%
Cc1cc(C)c2nc(-c3ccccn3)cc(C(=O)NCc3cc(C)n(C)n3)c2c1	40µM*	-4%	0%	17%	0%	-10%
COc1ccccc1/C=C1\SC(=S)N(C(C(=O)O)c2ccccc2)C1=O (stereo not drawn)	-23%	-5%	-9%	14%	-5%	-18%
CNC(=O)c1ccc2nc(-c3ccco3)c(-c3ccco3)nc2c1	·	·	·	8.9µM*	8.9µM*	·
COc1ccc(S(=O)(=O)N2CCOCC2)cc1NC(=O)c1cc2c(s1)CCCC2	1%	1%	10%	-8%	-9%	-10%
O=C(OC(C(=O)NCc1ccc2c(c1)OCO2)c1ccncc1)c1ccc(Cl)nc1 (stereo not drawn)	45%	-2%	-4%	51%	5%	-20%
COc1ccc([N+](=O)[O-])cc1NC(=O)Nc1ccc(OC)c(OC)c1	20µM*	?	25%[11.4 µM]	-29%	-22%	-9%
CCC(Oc1ccc(C)cc1)C(=O)Nc1ccc(S(=O)(=O)Nc2nccs2)cc1 (stereo not drawn)	?	-9%	·	95%	-11%	0%
Cc1ccc(N(C)S(=O)(=O)c2ccc3c(c2)C(C)(C)C(=O)N3C)cc1C	26%	·	·	2%	17%	-10%
COc1ccc(Nc2nc(-c3cc4cccc(OC)c4oc3=O)cs2)cc1	-12%	-22%	13%	3%	-4%	-6%
COc1cccc(OCc2nnc(SCC(=O)NCc3ccco3)n2CCc2ccccc2)c1	22µM*	-19%[57.1 µM]	-21%	?	?	14µM*
C#CCOC(=O)c1ccccc1C(=O)OCC#C	9%	4%	3%	5%	-5%	-4%
COc1ccc(NC(=O)CSc2nc(-c3ccco3)nc3cc(=O)[nH]n23)cc1	25µM*	·	·	79µM*	?	?
O=C(O)c1cc(N/N=C/c2ccncc2)ccc1Cl	5%	-14%	4%	13%	-14%	4%
COc1ccccc1CCC(=O)Nc1cccc(S(=O)(=O)N2CCCC2)c1	1%	-32%	·	7%	-13%	-4%
COc1ccc(Cn2c3nc4ccccc4nc3c3c(=O)n(Cc4ccco4)cnc32)cc1	35µM*	·	·	·	·	·
COc1ccc(NCC(=O)Nc2ccc(Cl)cc2C)c(OC)c1	-14%	-6%	-14%	?	-7%	-16%
COc1ccc(Cl)cc1NCC(=O)Nc1ccc(OC)c(S(=O)(=O)N2CCCCC2)c1	·	-2%	-7%	-12%	-1%	-20%
Cc1cc(C)c2oc(C(=O)Nc3ccc(S(=O)(=O)Nc4nccs4)cc3)cc(=O)c2c1	?	-9%[11.6 µM]	·	79µM*	?	?
Oc1cccc(/C=N/N(Cc2ccccc2)c2ccccc2)c1	15%	-18%	-6%	43%	-9%	-26%
COc1ccc(NC(=O)C2=C(C)Nc3ncnn3C2c2ccc[nH]2)cc1 (stereo not drawn)	79µM*	·	·	?	5%[60.1 µM]	?
O=c1c(-c2ccc(O)cc2O)coc2cc(O)cc(O)c12	32µM*	1%[11.6 µM]	-13%	?	?	?
